DENV2 CPE = inhibitors of DENV2 cytopathic effect, primary screen, cell-based, plate reader, single concentration. DENV2-infected cells, cytopathic effect rescue. CPE inhibition, % at 9.99 µM. actives 1.7% (n = 350,000); in the data active = CPE inhibition above about 20%, passing the limit was not always enough; inconclusive = no clear call, values can overlap the other calls; tested in BHK-21 cells
MLL AF4-AF9 inh = inhibitors of AF4 peptide binding to AF9, primary screen, biochemical, AlphaScreen, biotin-AF4 peptide, FLAG-AF9, single point. Protein AF-9 (Homo sapiens), P42568. inhibition, % at 10 µM. actives 0.47% (n = 350,000). AID 651704, 2012;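 active = every replicate reaching a set inhibition limit, whatever the replicate mean, cut at about 25% in these data; inconclusive = mean inhibition reaches that limit but some replicates miss it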
Target sequence (P42568 whole entry, looked up): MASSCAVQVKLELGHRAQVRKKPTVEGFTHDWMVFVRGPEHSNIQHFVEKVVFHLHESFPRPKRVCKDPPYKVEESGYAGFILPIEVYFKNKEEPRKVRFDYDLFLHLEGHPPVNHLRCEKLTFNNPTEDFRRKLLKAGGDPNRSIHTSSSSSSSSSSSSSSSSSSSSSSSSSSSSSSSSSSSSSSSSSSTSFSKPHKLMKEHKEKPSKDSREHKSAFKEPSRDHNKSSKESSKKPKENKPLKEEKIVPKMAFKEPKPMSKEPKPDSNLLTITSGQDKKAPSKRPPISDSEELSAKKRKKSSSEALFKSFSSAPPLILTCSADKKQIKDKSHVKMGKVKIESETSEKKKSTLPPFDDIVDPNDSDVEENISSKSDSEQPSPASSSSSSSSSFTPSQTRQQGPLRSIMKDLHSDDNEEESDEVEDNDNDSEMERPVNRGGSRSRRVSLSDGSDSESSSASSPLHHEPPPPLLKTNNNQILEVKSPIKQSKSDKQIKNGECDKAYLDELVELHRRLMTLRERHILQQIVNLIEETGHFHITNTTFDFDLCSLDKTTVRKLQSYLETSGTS
RAD54 branch = inhibitors of human RAD54 branch migration, primary screen, biochemical, fluorescence, single point; DNA repair and recombination protein RAD54-like (Homo sapiens), Q92698; RAD54 Holliday junction branch migration, FAM/BHQ fluorescence; inhibition, % at 10.4 µM; actives 0.14% (n = 360,000); AID 602329, 2012;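 active = mean normalized replicate activity at least 40 and at least half of replicates scoring 40 or more; inconclusive = only one of the two criteria met; inactive = mean below 40 and under half of replicates reaching 40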;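 note: inhibitors cause a drop in the FAM fluorescence signal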
RAD52 inh = RAD52 DNA annealing inhibitors, primary screen, biochemical, FRET, single point, set 2 | DNA repair protein RAD52 homolog (Homo sapiens), P43351 | recombinant RAD52 DNA annealing, FRET fluorescence | inhibition, % at 18.7 µM | actives 0.46% (n = 360,000) | AID 651710, 2012;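 active = every replicate showing at least 50% inhibition; inconclusive = mean inhibition at least 50% but not in every replicate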
dFosB act = activators of delta FosB homodimer, primary screen, biochemical, fluorescence polarization, TAMRA-CDK5 oligo, single point. purified delta FosB; percent of positive-control signal above neutral wells. AID 493131, 2011. activation, % at 25 µM. Protein FosB (Mus musculus), P13346. actives 0.99% (n = 340,000);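 active = mean activation above about 17%, with every replicate also reaching it, limit read from the data, passing the limit was not always enough; inconclusive = only one of the two conditions met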
GSIS activator = GLuc luminescence reporter in INS-1E cells, primary screen for activators of glucose-dependent secretion of insulin | AID 743287, 2014 | actives 0.61% (n = 370,000) | activation, % at 16.6 µM | INS-1E GLuc reporter insulin secretion, 2-3 h;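 active = lowest replicate activation of at least 40%, so every replicate reaches that level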
Numbers stand for hits; – = inactive; ? = inconclusive; · = no result shown; ! = not confirmed by another sample. Hits are enriched below; roughly 3.1% of the tested compounds scored in any of these assays.

SMILES	DENV2 CPE	MLL AF4-AF9 inh	RAD54 branch	RAD52 inh	dFosB act	GSIS activator
O=C(NNC(=O)c1ccc(-c2ccccc2)cc1)c1ccccc1	–	–	–	–	–	–
C[C@@H]1CN([C@H](C)CO)C(=O)c2cc(NC(=O)Nc3ccc(C(F)(F)F)cc3)ccc2O[C@@H](C)CCCCO[C@@H]1CN(C)C(=O)Cc1ccccc1	82	–	–	–	·	–
CC[C@]12C(=O)N(C)C[C@H]([C@@H]3C(=O)N(C)C(=O)[C@@H]31)N2C(=O)c1ccc(C)cc1	–	51	–	–	–	–
C[C@@H]1CN([C@@H](C)CO)C(=O)c2cc(-c3cncnc3)cnc2O[C@@H]1CN(C)C(=O)CN1CCOCC1	–	–	–	–	·	–
O=C(c1cnccn1)N1CC[C@@H]2[C@@H](CO)Nc3ccc(-c4ccccc4F)cc3[C@@H]21	113.8	–	–	–	·	–
Cc1noc(C)c1S(=O)(=O)Nc1ccc2c(c1)C(=O)N([C@H](C)CO)C[C@@H](C)[C@H](CN(C)C(=O)Nc1ccc3c(c1)OCO3)O2	–	–	–	–	·	–
Cc1ccc(Cl)cc1NC(=O)Cn1cc(C(F)(F)F)cc(Cl)c1=O	–	–	–	–	–	–
CCCCOc1ccc(-c2nnn(CC(=O)c3c[nH]c4ccccc34)n2)cc1	·	·	–	·	–	94.1
CC1CCCC(NC(=O)COC(=O)c2ccccc2Sc2ccccc2C#N)C1C (stereo not drawn)	57	–	–	–	–	–
C[C@@H]1CN([C@@H](C)CO)C(=O)c2cc(NS(=O)(=O)c3cccs3)ccc2O[C@@H]1CN(C)C(=O)Nc1ccc(F)cc1	–	47	–	–	·	–
CCOC(=O)c1cccc(NC(=O)c2ccc(NC(=O)c3ccco3)cc2)c1	–	–	–	–	16	–
O=S(=O)(c1ccc(-c2ccccc2)cc1)N1CCN(Cc2cccc(OCCO)c2)CC1	–	–	·	–	·	·
N#Cc1ccc(-c2ccc3c(c2)[C@@H]2[C@@H](CCN2C(=O)C2CC2)[C@@H](CO)N3)cc1	–	–	–	–	·	–
Cc1noc(C)c1NC(=O)N(C)C[C@H]1Oc2ccc(NS(=O)(=O)c3c(C)noc3C)cc2C(=O)N([C@H](C)CO)C[C@@H]1C	30!	–	–	–	–	–
C[C@H]1CN([C@@H](C)CO)C(=O)c2cccc(NC(=O)C3CCCCC3)c2O[C@@H]1CN(C)S(=O)(=O)c1cccs1	–	–	–	–	·	–
COc1cccc(C(=O)Nc2ccc3c(c2)OC[C@H](C)N(CC2CC2)C[C@@H](C)[C@@H](OC)CN(C)C3=O)c1	–	–	–	–	·	–
O=C(OCc1c(-c2ccccc2)ncc2ccccc12)c1cccs1	–	–	–	–	–	54.9
O=C(NC1CCCC1)[C@H]1N[C@H]2c3ccc(-c4cccc(F)c4)c(=O)n3C[C@H]2[C@@H]1CO	–	–	·	58	·	–
O=C(Nc1ccc(C(F)(F)F)cc1)N[C@@H]1CC[C@@H](CC(=O)N2CCCCC2)O[C@H]1CO	–	–	–	–	·	–
COc1ccc(NC(=O)Nc2ccc3c(c2)C(=O)N([C@H](C)CO)C[C@H](C)[C@@H](CN(C)C(=O)Nc2ccc(C(F)(F)F)cc2)OCCCC[C@@H](C)O3)cc1	?	–	–	–	·	–
COc1cccc(-c2ccc(C3[C@@H]4CN(S(=O)(=O)c5cccc(OC)c5)C[C@H]3N4)cc2)c1 (stereo partly drawn)	–	–	·	70!	·	–
CC(C)c1cn(CC[C@@H]2CC[C@H](NC(=O)C3CCCCC3)[C@H](CO)O2)nn1	–	–	–	–	·	–
CCNC(=S)NCc1ccc2[nH]c(C)cc2c1	–	27.0	–	–	–	–
COc1cccc(OCc2cc(C(=O)N(C)CCC3CCCCO3)no2)c1 (stereo not drawn)	39	–	–	–	–	–
CCN(C[C@H]1[C@H](c2ccc(C3=CCCC3)cc2)[C@@H](CO)N1C(C)=O)C(C)=O	?	·	–	·	·	–
SMILES	DENV2 CPE	MLL AF4-AF9 inh	RAD54 branch	RAD52 inh	dFosB act	GSIS activator
O=C(C[C@@H]1CC[C@H](NS(=O)(=O)c2ccc(F)cc2)[C@@H](CO)O1)NCCN1CCCCC1	–	·	–	–	·	–
On1ccccc1=S	–	–	–	–	–	87
CCOC(=O)C1=C(c2ccccc2)NC(N)=NC1c1ccc(OCc2ccc(Cl)cc2)c(OC)c1 (stereo not drawn)	–	26.6	·	–	–	–
C[C@@H]1CN([C@H](C)CO)C(=O)c2cccc(NC(=O)Nc3ccc(C(F)(F)F)cc3)c2O[C@@H]1CN(C)C(=O)Nc1ccc2c(c1)OCO2	41	·	–	·	·	–
C/C=C/c1ccc2c(c1)O[C@H](CN(C)S(=O)(=O)c1ccc(C)cc1)[C@H](C)CN([C@H](C)CO)S2(=O)=O	20.0	–	–	–	·	–
CO[C@@H]1CN(C)C(=O)c2ccc(NC(=O)NC(C)C)cc2OC[C@@H](C)N(C)C[C@@H]1C	–	–	–	–	·	–
COc1ccc(NC(=O)CSc2nc3scc(C)c3c(=O)[nH]2)cc1	–	–	–	–	–	·
COc1ccc(OCC(=O)Nc2ccc3c(c2)C(=O)NC3=O)cc1	–	–	–	–	–	–
COC(=O)Cc1[nH]nc2c1C(c1cc(OC)c(OC)c(OC)c1)C(C#N)=C(N)O2 (stereo not drawn)	–	–	–	–	–	–
COc1cccc(CN2C[C@@H]3N[C@H](C2)C3c2ccc(-c3ccccc3OC)cc2)c1 (stereo partly drawn)	–	–	·	51	·	82!
COc1ccc(NC(=O)c2nc[nH]c2C(=O)N[C@@H](C)C(=O)OC(C)(C)C)cc1	·	·	–	·	–	–
COc1cccc(NC(=O)N[C@@H]2CC[C@H](CC(=O)Nc3ccc(-c4ccccc4)cc3)O[C@@H]2CO)c1	–	–	–	–	·	–
CCc1cc(C(=O)OC)c(NC(=O)CN2CCN(C(=O)c3ccco3)CC2)s1	–	–	–	–	–	–
CC(C)CCOP(=O)(c1ccccc1)c1ccccc1	·	·	·	·	–	64
CCCCC(CC)C(=O)Oc1ccc(O)c(C(C)(C)C)c1 (stereo not drawn)	–	–	–	–	–	511.4
CC(=O)N1[C@H](CN(C)C(=O)c2ccccc2F)[C@@H](c2ccccc2)[C@@H]1CO	61	–	–	–	·	–
COc1ccc(NC(=O)N(C)C[C@H]2Oc3ccc(NS(=O)(=O)c4c(C)noc4C)cc3C(=O)N([C@H](C)CO)C[C@@H]2C)cc1	22	–	–	–	–	–

Screening data as filed in PubChem.
